Results on 15 sequences are retold here after the OligoGym collection.
Note: reference of the scale not given here.

The first assay addresses NARF. The assay can be described thus: pooled miR-30 sensor sort-seq; sequence = guide strand. Conditions: shRNA.
Turning to TTGAGGAAACCACAGAGTCTTC, the sensor-assay potency score (higher = more potent) was -1.68.
Still for that read-out and setting: then TTTCTTACTACATTCCTTGCGC, with 0.306; and TTCTTTTTGACTCTCCAGGATA, with -1.07.

A further assay concerns the target NAT8L. The description is as above. The conditions noted are these: shRNA.
Sequence TACAGTCTACAAAACTCCCATC gave a sensor-assay potency score (higher = more potent) of -1.25.
Take TTAACAAAATCTGAGCTGCAAG: the sensor-assay potency score (higher = more potent) was -1.08.
The same measure, in the same setting: then TTGTGCACCACGGCGAACTCCA, with -0.938; and TGCCTCGGAAACGTGAGTCCAC, with -0.669; and TTGTCCTCCTCGTGGGCCCGTG, with -1.12.
Still for that read-out and setting: for TGAGTCCACAGACATCCGCAGC the value was -1.61; for TTGGCGATGCCCTTGCCTCGGA, -0.817.
Same read-out and setting: for TTCTCTGTCCCTTCGCTCGCTT the value was -0.787; for ATCCGCAGCAGCTCCACCGTGT, -0.56; for TAGCGGTGGTAGCGGACCTGGA, -1.68.
For the sequence TAACTTATTAGAAAATGTGTTG, the sensor-assay potency score (higher = more potent) was -0.872.
Still for that read-out and setting: then TCTTAGGGTACAAACTACCGTT, with -0.674.
